# PubChem BioAssay AID504832 (National Center for Advancing Translational Sciences (NCATS), 2011)
# In all, about 310,000 compounds went through this assay and about 18,000 (5.8%) were called active. Not shown: some 22% with an inconclusive outcome. Only a selection was taken, and actives are over-represented in it overall. Unmarked numbers belong to inactive results. Calls follow the shape of the dose curve; as a rule, active = well fitted inhibition curve with a large enough effect; inconclusive = small, poorly fitted or top-dose-only effect, or another doubt; inactive = no such curve, though single readings can be large or run the other way.
# Test: Primary qHTS for delayed death inhibitors of the malarial parasite plastid, 48 hour incubation
# Details: P. falciparum luciferase growth in erythrocytes; series mostly up to 28.7 µM; activity change, negative = inhibition: at the top concentration
# Summary of the method: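 Parasite viability was followed by luminescence of a genomically integrated firefly luciferase. Cultures held 0.1% parasitemia at 2% hematocrit (final), incubated under 5% CO2 at 37 C.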
# % is scaled to controls: 0 for no effect and ±100 for the full control effect; potency is read from the fitted curve at half-maximal effect.
Structure (SMILES),"activity change, negative = inhibition",Potency
O=C(CCCCCn1c(=S)[nH]c2ccsc2c1=O)NC1CCCCC1,-9.79%,
CC(C)[C@H](NC(=O)N1CCn2c1nc1ccccc12)C(=O)NC1CC1,-2.75%,
CCCNC(=O)c1cnc(-c2ccccc2)nc1-c1ccccc1,0.447%,
O=C(COc1ccc(Cl)cc1)NC(=S)Nc1ccccc1N1CCOCC1,12.9%,
COC(=O)C1(C)NC(c2ccccc2OC)C2C(=O)N(c3ccccc3)C(=O)C21 (configuration not stated),-7.51%,
CC[N+](C)(CC)CCC[n+]1c(-c2ccccc2)c2cc(N)ccc2c2ccc(N)cc21,,1850 nM (active)
Cc1ccc(Oc2nc(-c3ccccn3)nc3ccccc23)cc1,,1470 nM (active)
C/C(=N\NC(=S)NC(C)C)c1ccc(C(C)(C)C)cc1,-17.9%,
CSc1ccccc1NC(=O)COC(=O)CCCOc1ccc(C)cc1,-20.5%,
O=C(Cn1cc(-c2nnnn2-c2ccc(Cl)cc2)c(=O)c2ccccc21)c1ccccc1,,1650 nM (active)
COc1ccc(C(=O)NC(C)CCc2ccccc2)c(OC)c1 (configuration not stated),-23.8% [at 0.00184 µM],
COc1ccc(-n2c(-c3ccc(OC)c(OC)c3)n[nH]c2=S)cc1,11.2%,
O=C(Nc1ccc(NC(=O)c2cccs2)cn1)c1ccco1,281%,
CC(=O)N1CCN(C(=O)c2cccc(S(=O)(=O)Nc3ccc(C)cc3)c2)CC1,-6.33%,
COc1ccc(Sc2nc(-c3ccccc3)ncc2OC)cc1,60.4%,
N/C(=N\OC(=O)N1c2ccccc2Sc2ccccc21)c1ccc(Br)cc1,,8280 nM (active)

Structure (SMILES),"activity change, negative = inhibition",Potency
Cc1ccc(C)c(NC(=O)c2ccc3nccnc3c2)c1,39.5%,
Cc1n[nH]c(=O)c2c1nnn2Cc1ccc(F)cc1,19.1%,
CCOC(=O)C1(Cc2ccc(O)cc2)NC(c2ccccc2F)C2C(=O)N(C)C(=O)C21 (configuration not stated),-6.8%,
Cn1nnnc1SCC(=O)N1CCN(C(c2ccccc2)c2ccccc2)CC1,,9280 nM (active)
O=C(CCNS(=O)(=O)c1ccccc1C(F)(F)F)Nc1ccncc1,-7.69%,
CCc1nn(CCCC(=O)NCc2ccc(C)cc2)c(=O)c2cc3occc3n12,0%,
CC(C(=O)c1ccc(-c2ccccc2)cc1)[n+]1cccc(Br)c1 (configuration not stated),43.3%,
O=C(c1c(F)cccc1Cl)N1CCN(c2ccccn2)CC1,8.9%,
COc1ccc(C2/C(=C(/O)c3ccccc3)C(=O)C(=O)N2C)c(OC)c1 (configuration not stated),9.99%,
Cc1csc(NC(=O)C2=COCCO2)n1,115%,
COc1cc(C(C)=O)ccc1OC(C)C(=O)Nc1ccc(S(=O)(=O)N2CCCC2)cc1 (configuration not stated),-18.1%,
O=C(NNC(=O)c1csc(-c2cccnc2)n1)Nc1ccc(Cl)cc1,,8280 nM (active)
O=c1[nH]cnc(O)c1C(c1ccc(F)cc1)c1c(O)nc[nH]c1=O,-0.229%,
O=C(c1ccccc1)c1ccc(C(=O)N2CCN(c3ccccc3)CC2)cc1,16.6%,
CCOc1ccc(NC(=O)CSc2nc3ccccc3c(=O)n2Cc2cccs2)cc1,0.231%,
CCc1nc(NCCO)c(C#N)c2c1CCCC2,1.82%,
